Results as given in PubChem BioAssay (EPA / NIEHS).
Where “and” joins values, the source holds several entries; their conditions need not be identical. Equal entries are not always repeated. Inconclusive results are not listed. The source holds several records for some structures; these can differ, active in one and inactive in another. Calls of active or inactive are those of the source. How the source made its calls: active means hit-call score of the fitted dose curve at least 0.9, where 1 is the maximum; inconclusive means response in the unintended direction; inactive means score below 0.9.

Assay: Tanguay_ZF_120hpf_PFIN_legacy: (Legacy) Oregon State University Tanguay Lab 120 Hour Post-fertilization zebrafish Assay for Pectoral Fin Malformation (AID 2283648);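 further: each larva judged yes or no for fin defect by brightfield with dead larvae skipped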
Method: Tanguay_ZF_120hpf_legacy is a whole embryo, multiplexed endpoint assay using zebrafish larvae exposed for 120 hours post fertilization on a 96-well plate.Tanguay_ZF_120hpf_PFIN_legacy is one of one assay component(s) measured or calculated from the Tanguay_ZF_120hpf_legacy assay. It is designed to make measurements of zebrafish development as detected with brightfield microscopy of developing zebrafish embryos.Data from the assay component Tanguay_ZF_120hpf_PFIN_legacy was analyzed into 1 assay endpoints. This assay endpoint, Tanguay_ZF_120hpf_PFIN_legacy, was analyzed in the positive analysis fitting direction relative to DMSO as the negative control and baseline of activity. Using a type of morphology reporter, gain-of-signal activity can be used to understand changes in developmentals as they relate to the whole embryo. To generalize the intended target to other relatable targets, this assay endpoint is annotated to the zebrafish development intended target family, where the subfamily is pectoral fin morphogenesis.
Zebrafish husbandry: Tropical 5D wild-type adult zebrafish were housed in at an approximate density of 1000 per 100 gallon tank at the Sinnhuber Aquatic Research Laboratory, Oregon State University, Corvallis, OR. Each tank was kept at standard laboratory conditions of 28C on a 14-h light/10-h dark photoperiod in fish water consisting of reverse osmosis water supplemented with a commercially available salt (Instant Ocean). Spawning funnels were placed into the tanks the night prior, and embryos were collected and staged. To increase bioavailability, the chorion was enzymatically removed using pronase (63.6mg/ml, >/= 3.5U/mg, Sigma-Aldrich: P5147) at 4 hours post fertilization (hpf) using a custom automated dechorionator.Chemical exposures: Six hpf dechorionated embryos were placed 1 embryo per well in a 96-well plate prefilled with 90 ul of EM using automated embryo placement systems (AEPS). Ten microliters of each row of dilution plate 2 was added to 2 exposure plates. The final DMSO concentration used was 0.64% (vol/vol). Thirty-two embryos were also exposed to 5uM trimethyltin chloride (positive control). Plates were sealed to prevent evaporation and foil covered to reduce light exposure and kept in a 28C incubator. Embryos were statically exposed until 120 hpf. At 24 hpf, embryos were assessed for photomotor response using a custom photomotor response analysis tool (PRAT) and for developmental toxicity endpoints (MO24: mortality at 24 hpf, DP: developmental progression, SM: spontaneous movement, and NC: notochord distortion). At 120 hpf, locomotor activity was measured using Viewpoint Zebralab and assessed for 18 endpoints. Zebrafish acquisition and analysis program (ZAAP), a custom program designed to inventory, acquire, and manage zebrafish data, was used to collect developmental endpoints as either present or absent (i.e., binary responses were recorded). If mortality occurred for an embryo (at either 24 or 120 hpf), the non-mortality endpoints were not measured.

Row | SMILES | outcome | AC50
1 | CCOC(=O)COc1cc(-n2ncc(C(F)(F)F)c(C)c2=O)c(F)cc1Cl | inactive | 
2 | CCN(Cc1c(F)cccc1Cl)c1c([N+](=O)[O-])cc(C(F)(F)F)cc1[N+](=O)[O-] | inactive | 
3 | COC(=O)CSc1cc(N=c2sc(=O)n3n2CCCC3)c(F)cc1Cl | inactive | 
4 | CC(C)(c1ccc(O)cc1)c1ccc(O)cc1 | inactive | 29.8 µM (active) and 37.2 µM (active)
5 | Cc1nn(C)c(Oc2ccccc2)c1C=NOCc1ccc(C(=O)OC(C)(C)C)cc1 | inactive | 
6 | CC1(C)C(C=C(Cl)Cl)C1C(=O)OCc1cccc(Oc2ccccc2)c1 (stereo not given) | inactive | 
7 | CSC(=O)c1cccc2nnsc12 | inactive | 
8 | COCCO | inactive | 
9 | CCNc1nc(N)nc(Cl)n1 | inactive | 
10 | C=CCOC(Cn1ccnc1)c1ccc(Cl)cc1Cl (stereo not given) | inactive | 
11 | O=C(c1ccccc1)C1CCCCC1 | inactive | 
12 | CCCCOC(=O)C(C)Oc1ccc(Oc2ccc(C(F)(F)F)cn2)cc1 (stereo not given) | inactive | 
13 | CCCCCCC(C)OC(=O)COc1nc(F)c(Cl)c(N)c1Cl (stereo not given) | inactive | 
14 | c1ccc(Nc2ccccc2)cc1 | inactive | 
15 | CC(=O)S[C@@H]1CC2=CC(=O)CC[C@]2(C)[C@H]2CC[C@@]3(C)[C@@H](CC[C@@]34CCC(=O)O4)[C@H]12 | inactive | 
16 | CC(=O)[C@H]1CC[C@H]2[C@@H]3CCC4=CC(=O)CC[C@]4(C)[C@H]3CC[C@]12C | inactive | 
17 | CCCCOCCOCCOCc1cc2c(cc1CCC)OCO2 | inactive | 
18 | CN(C)C(=O)Nc1ccc(Cl)c(Cl)c1 | inactive | 
19 | CCOC(=O)C(C)Oc1ccc(Oc2nc3ccc(Cl)cc3o2)cc1 (stereo not given) | inactive | 
20 | CC(C)CCCCCCc1ccc(O)cc1 | inactive | 

Row | SMILES | outcome | AC50
21 | CCCCCOC(=O)COc1cc(N2C(=O)C3=C(CCCC3)C2=O)c(F)cc1Cl | inactive | 
22 | CCCN(CCC)c1c([N+](=O)[O-])cc(C(F)(F)F)c(N)c1[N+](=O)[O-] | inactive | 
23 | CCN(CC)C(=O)c1cccc(C)c1 | inactive | 
24 | S=C([S-])NCCNC(=S)[S-].[Mn+2] | inactive | 
25 | CCSC(=O)N(CC(C)C)CC(C)C | inactive | 
26 | CC(C)(C)[C@@H](O)[C@@H](Cc1ccc(Cl)cc1)n1cncn1 | inactive | 
27 | CCOC(=O)c1ccc(O)cc1 | inactive | 
28 | N#CSCSc1nc2ccccc2s1 | inactive | 
29 | CCCN(CCC)C(=O)SCC | inactive | 
30 | O=C(O)c1ccccc1 | inactive | 
31 | C[C@]12CC[C@@H]3c4ccc(O)cc4C[C@@H](CCCCCCCCCS(=O)CCCC(F)(F)C(F)(F)F)[C@H]3[C@@H]1CC[C@@H]2O (stereo not given in full) | inactive | 
32 | CCCCOC(=O)[C@@H](C)Oc1ccc(Oc2ccc(C(F)(F)F)cn2)cc1 | inactive | 
33 | CCCOC(=O)c1ccc(C(=O)OCCC)nc1 | inactive | 
34 | CCOC(=O)NCCOc1ccc(Oc2ccccc2)cc1 | inactive | 
35 | COc1c(Cl)ccc(Cl)c1C(=O)O | inactive | 
36 | Oc1ccc(C(c2ccc(O)cc2)C(Cl)(Cl)Cl)cc1 | inactive | 
37 | COC(=O)c1ccc(I)cc1S(=O)(=O)NC(=O)Nc1nc(C)nc(OC)n1 | inactive | 
38 | CCOC(=O)C(C)Oc1ccc(Oc2cnc3cc(Cl)ccc3n2)cc1 (stereo not given) | inactive | 
39 | O=C(c1ccc(O)cc1O)c1ccc(O)cc1O | inactive | 
